Screening results from PubChem.
AddAB inh: less growth of phage-infected E. coli with AddAB; AID 435030; inhibition, % at 11.9 µM; E. coli expressing H. pylori AddAB, absorbance growth; actives 0.29% (n = 330,000); in the data active means inhibition above about 12%;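 further: 0% = vehicle wells of infected cells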
Tat transport: E. coli Tat transport inhibition | E. coli MC4100 TorA-mCherry Tat export, fluorescence | AID 488895 | actives 0.036% (n = 340,000) | inhibition, % at 10 µM;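 active means mean replicate inhibition at least 50% and at least half of replicates individually reaching 50%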;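 further: exported cargo escapes ClpAP degradation while cytoplasmic cargo is degraded and loses fluorescence; 0% = median of neutral control wells and 100% = median of NaSCN control wells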
phage Ecoli inh: E. coli growth loss with phage present | growth absorbance | inhibition, % at 11.9 µM | actives 0.26% (n = 360,000); in the data active means inhibition above about 11%
E coli growth-1: reduces bacterial viability in AddAB counter-screen | E. coli V3065 growth, OD600 absorbance, 18 h | inhibition, % at 11.9 µM | actives 0.27% (n = 330,000) | AID 449728;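 active means inhibition above the campaign's mean inhibition across all tested compounds plus 3 SD, cut at about 9.9% in these data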;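 further: uninfected addAB+ strain grown without phage in ampicillin broth; 0% = DMSO wells and 100% = ciprofloxacin 0.95 µg/ml wells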
E coli growth-2: E. coli growth inhibition | Escherichia coli growth, OD600, 23 h; stronger effect = lower value | OD600 absorbance (concentration not given with the values) | actives 0.21% (n = 330,000) | AID 1053175;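 active means OD600 absorbance below the run mean of sample wells minus 3.6 SD, in any replicate, cut at about 0.56 in these data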
* hit, by the source's call. In the library only some 0.5% were active in any assay of this set; here they are far more common.

How did CCn1nc(C)c(C=NNC(=O)Cn2nnc(N)n2)c1C do in these assays?
E coli growth-2: 0.62

How did O=C(CSc1ccc(-c2cccnc2)nn1)c1ccc([N+](=O)[O-])cc1 do in these assays?
AddAB inh: 1; Tat transport: -4; phage Ecoli inh: 3; E coli growth-1: 0; E coli growth-2: 0.64

Results for Cc1cc(C)nc(N=C(N)Nc2ccc(-c3ccccc3)cc2)n1 ?
E coli growth-2: 0.53*

How did Cc1ccc(C(=O)N/C(=C\c2ccc(-c3ccc(Br)cc3)o2)C(=O)NCCCN(C)C)cc1 do in these assays?
AddAB inh: 0; Tat transport: 8; phage Ecoli inh: 3; E coli growth-1: -2; E coli growth-2: 0.5*

How did CC(C)n1ncc2c(C(=O)N3CCN(Cc4ccc(Br)s4)CC3)cc(C3CC3)nc21 do in these assays?
AddAB inh: 0; Tat transport: 53*; phage Ecoli inh: 2; E coli growth-1: -3; E coli growth-2: 0.7

How did CC(=O)Oc1c(I)cc(I)cc1C(=O)Nc1ccc(Cl)cc1 do in these assays?
AddAB inh: 11; Tat transport: -10; phage Ecoli inh: 8; E coli growth-1: 12*

How did COc1ccc(/C=C2\SC(=S)N(CCCC(=O)NNC(=O)c3ccccc3O)C2=O)cc1 do in these assays?
AddAB inh: 5; Tat transport: 3; phage Ecoli inh: 6; E coli growth-1: 0

What do the screens show for `CCOc1ccc(Nc2c3ccccc3nc3ccccc23)cc1`?
AddAB inh: 9; Tat transport: -8; phage Ecoli inh: 5; E coli growth-1: 10; E coli growth-2: 0.52*

Results for CC(C)N1CCc2c(sc(NC(=O)c3ccc(S(=O)(=O)N4CCc5ccccc54)cc3)c2C(N)=O)C1 ?
AddAB inh: 1; Tat transport: 62*; E coli growth-1: -1; E coli growth-2: 0.72

Results for O=[N+]([O-])c1cc(C(F)(F)F)ccc1N1CCN(S(=O)(=O)c2ccc3ccccc3c2)CC1 ?
AddAB inh: 3; Tat transport: -1; phage Ecoli inh: -2; E coli growth-1: 0; E coli growth-2: 0.54*

Results for CCn1cc(C(=O)OCC(=O)c2cc(C)n(-c3ccccc3)c2C)c(=O)c2ccc(C)nc21 ?
AddAB inh: 0; Tat transport: 0; phage Ecoli inh: 0; E coli growth-1: 0; E coli growth-2: 0.64

How did COc1ccc2c3c(cccc13)C(=O)N(O)C2=O do in these assays?
AddAB inh: 0; Tat transport: -15; phage Ecoli inh: 4; E coli growth-1: 0; E coli growth-2: 0.38*

Results for COCc1[nH][nH]c(=O)c1C=NN1CCOCC1 ?
E coli growth-2: 0.7

What do the screens show for `C=CCOc1cccc(C(=O)N2CCCC(CCC(=O)NCc3ccccc3F)C2)c1` (stereo unspecified)?
AddAB inh: 2; Tat transport: 50*; phage Ecoli inh: 2; E coli growth-1: -2; E coli growth-2: 0.67

What do the screens show for `COc1ccc(C(C)=NNC(=O)CNC(=O)c2cccs2)cc1`?
E coli growth-2: 0.7

How did Cc1ccc(Nc2c(-c3ccccn3)nc3cc(C)ccn23)cc1 do in these assays?
AddAB inh: 3; Tat transport: 5; phage Ecoli inh: 7; E coli growth-1: -1; E coli growth-2: 0.4*

How did O=C(NN=Cc1ccc(OCC2COCCO2)cc1)c1ccc(Br)cc1 (stereo unspecified) do in these assays?
E coli growth-2: 0.7

What do the screens show for `CSc1nc2cc(Oc3cccc(Cl)c3Cl)c(Cl)cc2[nH]1`?
AddAB inh: 1; Tat transport: -19; phage Ecoli inh: 3; E coli growth-1: 5; E coli growth-2: 0.46*

Results for CCCCCCSc1ccc(C2N[C@@](Cc3ccccc3)(C(=O)OC)C3C(=O)N(C)C(=O)C23)cc1 (stereo partly specified) ?
E coli growth-2: 0.74

What do the screens show for `O=C(Oc1ccc(Cl)c2cccnc12)c1cccnc1`?
AddAB inh: 2; Tat transport: -6; phage Ecoli inh: -1; E coli growth-1: 1; E coli growth-2: 0.37*

How did C#CCOCCOCCOCCNc1nc(N2CCOCC2)nc(N2CCN(C(=O)C(CCC(=O)O)n3cc(C(N)Cc4ccc(O)cc4)nn3)CC2)n1 (stereo unspecified) do in these assays?
E coli growth-2: 0.71

How did CCOC(=O)c1cc(C)sc1N=CC1=C(O)CCCC1=O do in these assays?
E coli growth-2: 0.69

How did CN1CCN(c2ccc(-c3ccc4ccccc4n3)cc2)CC1 do in these assays?
Tat transport: 5; phage Ecoli inh: 2; E coli growth-2: 0.68

What do the screens show for `Cc1ccc(C(C[N+](=O)[O-])c2c(-c3ccccc3O)[nH][nH]c2=O)cc1` (stereo unspecified)?
AddAB inh: 8; Tat transport: -30; phage Ecoli inh: 5; E coli growth-1: 0; E coli growth-2: 0.52*

What do the screens show for `COc1ccc(C(=O)N/N=C(\C)c2ccccn2)cc1OC`?
AddAB inh: 1; Tat transport: 0; phage Ecoli inh: -4; E coli growth-1: 1

Results for CCCCCCCC[n+]1cccc2c3ccccc3ccc21 ?
AddAB inh: 3; Tat transport: 9; phage Ecoli inh: 7; E coli growth-1: 2; E coli growth-2: 0.48*

How did CCN(CC)CCNS(=O)(=O)c1ccc(C(=O)NN)cc1 do in these assays?
AddAB inh: 0; Tat transport: -5; phage Ecoli inh: 2; E coli growth-1: 0; E coli growth-2: 0.69

What do the screens show for `c1ccc2c(NCCCN3CCOCC3)c3ccccc3nc2c1`?
AddAB inh: 15*; phage Ecoli inh: 6; E coli growth-1: 10*; E coli growth-2: 0.63

Results for COc1ccccc1/C=C\C(=O)NCC(=O)NN=C(C)Cc1ccccc1 ?
E coli growth-2: 0.65

Results for COc1ccc(-c2sc3ccccc3c2-c2ccc(OCCN(C)C)cc2)cc1 ?
AddAB inh: 2; Tat transport: 1; phage Ecoli inh: 3; E coli growth-1: -3; E coli growth-2: 0.47*

Results for CCc1cccc2c(C(=O)COC(=O)c3ccccc3)c[nH]c12 ?
AddAB inh: 2; Tat transport: 1; phage Ecoli inh: 3; E coli growth-1: 1; E coli growth-2: 0.09*

Results for CCn1cc(C(=O)NCc2cccc(C(F)(F)F)c2)c(=O)c2ccc(C)nc21 ?
AddAB inh: 3; Tat transport: -10; phage Ecoli inh: -1; E coli growth-1: 1; E coli growth-2: 0.46*

What do the screens show for `COc1ccc(C=NNC(=O)Cn2cc(C(F)(F)F)ccc2=O)cc1`?
E coli growth-2: 0.71

Results for CCCCN(C)CCOc1ccccc1OCC ?
AddAB inh: 0; Tat transport: 0; phage Ecoli inh: 2; E coli growth-1: -3; E coli growth-2: 0.065*

What do the screens show for `COc1ccc(C=NNc2cc(C)nc3ccccc23)cc1`?
E coli growth-2: 0.49*

How did Cc1ccc(S(=O)(=O)NCC(=O)NN=Cc2ccc(Cl)cc2)cc1 do in these assays?
E coli growth-2: 0.63

How did COc1cccc(C=NNc2ncnc(Cl)c2N)c1O do in these assays?
E coli growth-2: 0.17*

What do the screens show for `S=C(NCc1cccnc1)Nc1ccc(Cl)c(Cl)c1`?
AddAB inh: 11; Tat transport: -12; phage Ecoli inh: 10; E coli growth-1: 11*; E coli growth-2: 0.49
